Compounds without any hit were thinned out: in the full panel of roughly 83,000, 20% have a hit.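 A percent growth of 40 corresponds to 60% growth inhibition; 0 means no net growth; -100 means all cells died. Active threshold: below 10.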 Calls of active or inactive are those of the source.

The subject of one experiment is NCI-H322M lung. As to the kind of experiment: NCI-60 one-dose screen, 48 h (100 = growth as untreated, 0 = no growth, -100 = all killed). To be noted: 10 µM unless noted.
In the case of `O=C(c1cccc(C(=O)c2ccc3c4c(cccc24)C(=O)N(c2ccccc2)C3=O)c1)c1ccc2c3c(cccc13)C(=O)N(c1ccccc1)C2=O`, the growth was 113% (inactive).
Still for that read-out and setting: in the case of `Cc1ccc[n+](CCC(N)=O)c1` it was 103% (inactive); in that of `Cc1ccc2nc(N)nnc2c1`, 112% (inactive).
Still for that read-out and setting: in the case of `CCOc1ccncc1[N+](=O)[O-]` it was 110% (inactive); in that of `Oc1cc(O)c2c(c1)O[C@H](c1ccc(O)c(O)c1)[C@@H](O)C2`, 105% (inactive).
For the molecule `Cn1c(=O)c2nc3c(=O)n(C)c(=O)n(C)c3nc2n(C)c1=O`, the growth is 101% (inactive).
Turning to `C=CCOc1ccc(Cl)cc1Cl`, the growth is 113% (inactive).
Take `CCOC(=O)/C(O)=C(\C=N\C(=S)Nc1ccc(Cl)c(Cl)c1)C(=O)OCC`: the growth is 106% (inactive).
Same read-out and setting: then `CCOc1ccc(NC(=S)N2CCC(CCCC3CCN(C(=S)Nc4ccc(OCC)cc4)CC3)CC2)cc1`, with 100% (inactive); and `Clc1ccc(C(SCc2ccccc2)SCc2ccccc2)cc1`, with 111% (inactive).
Take `CC(=O)C1C(=O)C(=O)N(c2ccc(Cl)c(Cl)c2)C1=O` (stereo unspecified): the growth was 108% (inactive).
`Cc1cc(Cl)cc(Cc2cc(Cl)cc(C)c2O)c1O`: the growth is 18.1% (inactive).
With `c1ccc(Oc2c3ccccc3nc3ccccc23)cc1`, the growth was 56.3% (inactive).
Turning to `O=[N+]([O-])c1ccc2[nH]c(=S)n(/C=C(/c3ccc(Cl)cc3Cl)S(=O)(=O)Cc3ccc(Cl)cc3Cl)c2c1`, the growth is 100% (inactive).
With `N#C/C(=C\c1ccc(C#N)cc1)C(=O)c1ccccc1`, the growth was 97.4% (inactive).
Still for that read-out and setting: then `COc1cc(OC)c(NC(=O)C(Sc2nc(C)cc(C)c2C#N)c2ccccc2)cc1Cl` (stereo unspecified), with 106% (inactive); and `O=c1nc(Nc2cccc(Cl)c2)oc2cc(Cl)oc(=O)c12`, with 108% (inactive).
Take `C/C(O)=C(/C=N\C(=S)Nc1ccc(S(=O)(=O)Nc2nccs2)cc1)C(=O)Nc1ccccc1C`: the growth was 99.7% (inactive).
Still for that read-out and setting: in the case of `CC(O)C(F)(F)C(F)(F)C(F)(F)F` (stereo unspecified) it was 114% (inactive).
Turning to `CCOP(=O)(NC(c1ccccc1)c1ccccc1)OCC`, the growth is 99% (inactive).
With `CC(=O)OCC1OC(n2cnc3c(=S)nc(N)[nH]c32)C(OC(C)=O)C1OC(C)=O` (stereo unspecified), the growth was 77.3% (inactive).
Turning to `CCCCn1cnc2c(=O)[nH]cnc21`, the growth was 104% (inactive).
Same read-out and setting: then `O=C(NCc1ccccc1)/C(=C/c1ccccc1)NC(=O)c1ccccc1`, with 104% (inactive); and `O=CNCCc1ccccc1`, with 106% (inactive); and `COC1OC(C(COC(C)=O)OC(C)=O)C(OC(C)=O)C(OC(C)=O)C1OC(C)=O` (stereo unspecified), with 115% (inactive).
Take `O=S(Cc1ccccc1)/C(=C/NC(=S)Nc1cc(Cl)ccc1Cl)c1ccccc1` (stereo unspecified): the growth is 93.7% (inactive).
On to `Cc1c(Cl)cccc1N=C=S`, for which the growth is 95.4% (inactive).
Turning to `CC(=O)C1C(=O)C(=O)N(c2cccc([N+](=O)[O-])c2)C1=O` (stereo unspecified), the growth was 114% (inactive).
On the same count and under the same terms, then `CCOc1ccc2c(c1)c(C)cc(C)[n+]2CC`, with 83.2% (inactive).
On the same count and under the same terms, then `S=CN1CCCCC1`, with 102% (inactive); and `Cc1nc(C)c(C(=O)O)cc1C(=O)O`, with 126% (inactive); and `Cc1cc(CC(=O)NCCO)n(CCO)c(=O)c1`, with 103% (inactive).
The same measure, in the same setting: then `NC(CSSCC(N)C(=O)O)C(=O)O` (stereo unspecified), with 36.6% (inactive).
Regarding `C/C(O)=C(/C=N/C(=S)Nc1ccccc1)C(=O)Nc1ccccc1C`, the growth was 104% (inactive).
`CC(C)(C)[Si](C)(C)OCC1OC(n2cnc3c(N)ncnc32)CC1OS(C)(=O)=O` (stereo unspecified): the growth is 109% (inactive).
Still for that read-out and setting: in the case of `NNC(=O)N/N=C1\C(=O)N(c2nccs2)C(=O)C(=O)C1c1nc2ccccc2s1` (stereo unspecified) it was 105% (inactive).
The same measure, in the same setting: in the case of `C(=C\c1ccncc1)/c1ccncc1` it was 90.8% (inactive); in that of `CC(=O)NCNC(C)=O`, 110% (inactive).

The test system of another experiment is HOP-62 NSCLC. Described as above. To be noted: 10 µM unless noted.
Turning to `O=C(c1cccc(C(=O)c2ccc3c4c(cccc24)C(=O)N(c2ccccc2)C3=O)c1)c1ccc2c3c(cccc13)C(=O)N(c1ccccc1)C2=O`, the growth is 101% (inactive).
For the molecule `Cc1ccc[n+](CCC(N)=O)c1`, the growth was 87.2% (inactive).
For the molecule `Cc1ccc2nc(N)nnc2c1`, the growth is 105% (inactive).
The same measure, in the same setting: then `CCOc1ccncc1[N+](=O)[O-]`, with 99.1% (inactive); and `Oc1cc(O)c2c(c1)O[C@H](c1ccc(O)c(O)c1)[C@@H](O)C2`, with 107% (inactive).
Take `Cn1c(=O)c2nc3c(=O)n(C)c(=O)n(C)c3nc2n(C)c1=O`: the growth was 93% (inactive).
Still for that read-out and setting: in the case of `C=CCOc1ccc(Cl)cc1Cl` it was 113% (inactive); in that of `CCOC(=O)/C(O)=C(\C=N\C(=S)Nc1ccc(Cl)c(Cl)c1)C(=O)OCC`, 94.3% (inactive); in that of `CCOc1ccc(NC(=S)N2CCC(CCCC3CCN(C(=S)Nc4ccc(OCC)cc4)CC3)CC2)cc1`, 104% (inactive).
With `Clc1ccc(C(SCc2ccccc2)SCc2ccccc2)cc1`, the growth was 92.1% (inactive).
With `CC(=O)C1C(=O)C(=O)N(c2ccc(Cl)c(Cl)c2)C1=O` (stereo unspecified), the growth is 89.3% (inactive).
Turning to `Cc1cc(Cl)cc(Cc2cc(Cl)cc(C)c2O)c1O`, the growth is 56.8% (inactive).
Take `c1ccc(Oc2c3ccccc3nc3ccccc23)cc1`: the growth is 16.1% (inactive).
The same measure, in the same setting: in the case of `O=[N+]([O-])c1ccc2[nH]c(=S)n(/C=C(/c3ccc(Cl)cc3Cl)S(=O)(=O)Cc3ccc(Cl)cc3Cl)c2c1` it was 90.3% (inactive); in that of `N#C/C(=C\c1ccc(C#N)cc1)C(=O)c1ccccc1`, 103% (inactive).
For `COc1cc(OC)c(NC(=O)C(Sc2nc(C)cc(C)c2C#N)c2ccccc2)cc1Cl` (stereo unspecified), the growth was 65.5% (inactive).
As to `O=c1nc(Nc2cccc(Cl)c2)oc2cc(Cl)oc(=O)c12`, the growth was 81.5% (inactive).
On to `C/C(O)=C(/C=N\C(=S)Nc1ccc(S(=O)(=O)Nc2nccs2)cc1)C(=O)Nc1ccccc1C`, for which the growth was 96.1% (inactive).
For the molecule `CC(O)C(F)(F)C(F)(F)C(F)(F)F` (stereo unspecified), the growth is 104% (inactive).
The same measure, in the same setting: then `CCOP(=O)(NC(c1ccccc1)c1ccccc1)OCC`, with 95.5% (inactive); and `CC(=O)OCC1OC(n2cnc3c(=S)nc(N)[nH]c32)C(OC(C)=O)C1OC(C)=O` (stereo unspecified), with 49.3% (inactive); and `CCCCn1cnc2c(=O)[nH]cnc21`, with 105% (inactive).
Take `O=C(NCc1ccccc1)/C(=C/c1ccccc1)NC(=O)c1ccccc1`: the growth is 104% (inactive).
`O=CNCCc1ccccc1`: the growth was 90.8% (inactive).
Consider `COC1OC(C(COC(C)=O)OC(C)=O)C(OC(C)=O)C(OC(C)=O)C1OC(C)=O` (stereo unspecified), for which the growth was 99.3% (inactive).
Turning to `O=S(Cc1ccccc1)/C(=C/NC(=S)Nc1cc(Cl)ccc1Cl)c1ccccc1` (stereo unspecified), the growth was 92.8% (inactive).
With `Cc1c(Cl)cccc1N=C=S`, the growth is 88.5% (inactive).
In the case of `CC(=O)C1C(=O)C(=O)N(c2cccc([N+](=O)[O-])c2)C1=O` (stereo unspecified), the growth was 105% (inactive).
`CCOc1ccc2c(c1)c(C)cc(C)[n+]2CC`: the growth is 80.7% (inactive).
`S=CN1CCCCC1`: the growth is 108% (inactive).
Still for that read-out and setting: then `Cc1nc(C)c(C(=O)O)cc1C(=O)O`, with 106% (inactive); and `Cc1cc(CC(=O)NCCO)n(CCO)c(=O)c1`, with 91% (inactive); and `NC(CSSCC(N)C(=O)O)C(=O)O` (stereo unspecified), with 15.7% (inactive).
For the molecule `C/C(O)=C(/C=N/C(=S)Nc1ccccc1)C(=O)Nc1ccccc1C`, the growth was 99.4% (inactive).
On to `CC(C)(C)[Si](C)(C)OCC1OC(n2cnc3c(N)ncnc32)CC1OS(C)(=O)=O` (stereo unspecified), for which the growth is 104% (inactive).
Consider `NNC(=O)N/N=C1\C(=O)N(c2nccs2)C(=O)C(=O)C1c1nc2ccccc2s1` (stereo unspecified), for which the growth was 81.3% (inactive).
Same read-out and setting: in the case of `C(=C\c1ccncc1)/c1ccncc1` it was 101% (inactive); in that of `CC(=O)NCNC(C)=O`, 108% (inactive).

For the origin of these results see PubChem BioAssay (NCI).
